High-throughput results: PubChem, National Center for Advancing Translational Sciences (NCATS)
Sampled rows, rich in hits. Any-hit rate of the full collection: about 2.4%.
Cruzain noTriton = blocks cruzain activity in detergent-free assay. P25779. purified cruzain, Z-FR-AMC fluorescence, no detergent. Potency, µM, inactives show max response, negative = inhibition, actives largely listed as inhibitors. 2.3% of 200,000 active;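 further: plate controls were enzyme without inhibitor for no effect and buffer without enzyme for full effect; nearly all actives have a fitted effect of over 40% in size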
Target sequence (P25779 123-467 limits assumed): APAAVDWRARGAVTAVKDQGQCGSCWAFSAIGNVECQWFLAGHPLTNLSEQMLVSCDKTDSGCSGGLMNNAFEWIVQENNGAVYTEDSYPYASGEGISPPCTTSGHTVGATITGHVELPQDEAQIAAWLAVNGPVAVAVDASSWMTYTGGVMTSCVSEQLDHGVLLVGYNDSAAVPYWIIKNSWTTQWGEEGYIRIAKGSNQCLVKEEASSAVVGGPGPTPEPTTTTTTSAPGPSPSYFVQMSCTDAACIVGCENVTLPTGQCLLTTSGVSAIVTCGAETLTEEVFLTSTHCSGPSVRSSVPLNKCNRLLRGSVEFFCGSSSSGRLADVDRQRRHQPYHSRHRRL
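Detergent-free condition (0.00005% Triton X-100) in acetate buffer pH 5.5 with DTT. 1.5 nM enzyme and compound were pre-mixed 15 min, then 2 uM Z-FR-AMC substrate added; reaction progress from fluorescence change between first and third reads (60 s).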
Cruzain Triton = inhibitors of Trypanosoma cruzi cruzain with detergent; P25779; Potency, µM, for inactives: max response, negative = inhibition, most hits filed as inhibitors; purified cruzain, Z-FR-AMC fluorescence, 0.01% Triton; 0.43% of 200,000 active;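 further: plate controls were neutral wells for no effect and buffer without enzyme for full effect; nearly all actives have a fitted effect of over 40% in size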
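Read-out: AMC fluorescence (360 nm excitation, 450 nm emission), four reads over 2 min, first-to-third difference used. Conditions: cruzain 1.5 nM, Z-FR-AMC 2 uM, pH 5.5 acetate, 5 mM DTT, 0.01% Triton X-100.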
Starred values were filed as active, the others as inactive; ? = inconclusive. The call rests on the fitted dose curve; in most records, active means well fitted curve in the direction sought with a large enough effect; inconclusive means small, poorly fitted or top-dose-only effect, or another doubt; inactive means no such curve, though single readings can be large; an effect the other way counts as inactive or inconclusive. Potency means the concentration at half of the fitted maximal effect.

SMILES	Cruzain noTriton	Cruzain Triton
CCOc1cccc(C(=O)Nc2nc(-c3ccc(S(=O)(=O)N4CCOCC4)cc3)cs2)c1	?	-7.4%
COc1ccc(OCC(=O)N2CCN(c3cccc(C(F)(F)F)c3)CC2)cc1	?	-7.6%
CC(C)Oc1ccc(C(=O)Nc2ccc(N3CCCC3)cc2)cc1	3.98µM*	-28.0%
O=C(CN1CCN(c2nc(-c3ccc(F)cc3)cs2)CC1)Nc1ccc2c(c1)OCO2	25.1µM*	-5.3%
COc1ccc(-n2c(SCC(=O)Nc3sc4c(c3C#N)CCCC4)nnc2-c2ccccc2OC)cc1	25.1µM*	-1.7%
Cc1ccccc1NC(=O)COC(=O)CNC(=O)c1sc2ccccc2c1Cl	3.16µM*	7.94µM*
Cc1cccc(NC(=O)/C(C#N)=C/c2cn(CC(=O)NCc3ccco3)c3ccccc23)c1	10µM*	-3.3%
Cc1ccc(-c2nc(N/N=C/c3cccnc3)c3ccccc3n2)cc1	?	-14.4%
CSc1nc(NCCOCCO)c2sc3nc(-c4ccco4)c4c(c3c2n1)CCC4	25.2%	7.94µM*
CC1=C(C)C(=O)C(CCCCC#CCCCC#CCO)=C(C)C1=O	13.9%	-6.8%
CCOC(=O)/C(=C\C=C\c1ccccc1)NC(=O)c1ccccc1	-19.4%	-24.8%
Cc1c(Cc2ccccc2)sc(/N=C/c2ccc3ccccc3c2)c1C(N)=O	6.31µM*	-4.2%
COc1ccc(-c2cnnc(N/N=C/C(C)=C/c3ccccc3)n2)cc1	10µM*	-3.7%
Cc1oc(-c2ccc(C(=O)NCc3ccc(Cl)cc3)cc2)nc1CS(=O)(=O)c1ccccc1	25.1µM*	-4.4%
Cc1cccc(C(=O)NCCc2nc3ccccc3n2Cc2ccc(Cl)cc2)c1	?	7.94µM*
COCC(=O)Nc1nc2n(n1)C(c1ccccc1)CC(c1ccc(OC)cc1)N2 (configuration not stated)	10.1%	-2.7%
Cc1c(C(=O)OCc2ccccc2)[nH]c2c1C(=O)CC(c1ccc(Cl)cc1)C2 (configuration not stated)	7.94µM*	0.3%
COc1ccc(-c2cc(-c3cccs3)c(C#N)c(SCC(=O)NCc3ccccc3)n2)cc1	7.94µM*	4.1%
O=C(CN1CCN(c2nc(-c3ccccc3)cs2)CC1)Nc1ccc2c(c1)OCO2	25.1µM*	2.4%
CC(=O)OCc1nc2ccccc2s1	-7.0%	1.9%
Cc1ccc(OC(=O)CCc2c(C)nc3ncnn3c2C)cc1	0.2%	3.9%
O=C(Nc1nc2ccccc2s1)c1cccn(Cc2ccccc2)c1=O	-15.9%	-1.1%
COc1ccc(CCN2C(=O)CN(C3CCCCCC3)C(=O)C2c2ccc(OC(C)C)c(OC)c2)cc1OC (configuration not stated)	-4.8%	0.7%
O=C(c1ccco1)N1CCN(c2c(-c3ccccc3)c3cc(Cl)ccc3[nH]c2=O)CC1	?	-2.8%
O=c1c(C(c2ccccc2)c2c(O)sc3ccccc3c2=O)c(O)sc2ccccc12	?	25.1µM*
SMILES	Cruzain noTriton	Cruzain Triton
O=C(O)c1ccc(S(=O)(=O)c2ccccc2)cc1	-5.5%	2.3%
O=C(NCCc1nc2ccccc2[nH]1)c1ccc(F)cc1	1.26µM*	?
Cc1nc(NCc2ccccc2)c2nc(-c3ccccc3)n(CCN3CCOCC3)c2n1	?	-5.4%
COc1cc(C2Nc3cccc4cccc(c34)N2)cc(OC)c1O	-21.9%	-12.5%
COc1ccc(C(=O)c2ccc(Cl)cc2)cc1	5.9%	-2.7%
OC[C@@H]1[C@@H](c2ccc(F)cc2)C(c2cccc(Cl)c2)=NN1c1ccccc1	31.6µM*	-0.4%
CCCC(C)C(=O)Nc1nc(C)c(-c2csc(Nc3ccccc3OC)n2)s1 (configuration not stated)	?	4.8%
CN1C(=O)/C(=C2\SC(=S)N(CC3CCCO3)C2=O)c2ccccc21 (configuration not stated)	0.4%	0.3%
Cc1ccc(-n2c(COc3c(C)cccc3C)nnc2SCC(=O)Nc2nccs2)cc1	25.1µM*	11.3%
CC(C)(C)c1ccc(C(=O)Nc2nnc(Cc3c[nH]c4ccccc34)s2)cc1	?	5.5%
CCOc1ccc(-n2nc3ccc(NC(=O)COc4ccccc4)cc3n2)cc1	-0.1%	1.9%
Cc1cccc(C(=O)Nc2c(-c3ccc(F)cc3)nc3ccccn23)c1	3.0%	-3.0%
O=C(NC1CCCCC1)C(c1cccnc1)N(C(=O)CCl)c1ccc(F)cc1 (configuration not stated)	17.3%	1.8%
Cc1nc(SCC(=O)Nc2ccc(Cl)cc2[N+](=O)[O-])nc(C)c1C	-27.8%	-7.2%
CC(C)(C)c1ccc(SCC(N)=O)cc1	13.9%	-0.8%
O=c1c2sc3ccccc3c2n(Cc2cccc(Cl)c2)c(=O)n1Cc1ccccc1	?	-1.5%
CCOCCOC(=O)c1[nH]c2c(c1C)C(=O)CC(c1ccc(N(C)C)cc1)C2 (configuration not stated)	9.5%	-2.2%
CCOc1ccc(/C=C/C(=O)Nc2ccc(N3CCOCC3)cc2)cc1	?	5.2%
Cc1nc(Nc2cccc(C(F)(F)F)c2)nc2c1C(=O)CC(C)C2 (configuration not stated)	15.8µM*	4.7%
Cc1ccc(C2C(C#N)=C(N)Oc3n[nH]c(-c4cccs4)c32)cc1 (configuration not stated)	31.6µM*	-1.9%
Brc1ccc(CN2CCNCC2)s1	-8.7%	-0.9%
COc1ccc(Nc2ncnc3sc(-c4ccccc4)cc23)cc1	31.6µM*	-4.8%
COC(=O)c1c(NC(=O)C2c3ccccc3Oc3ccccc32)sc2c1CCC(C)C2 (configuration not stated)	-23.2%	-3.1%
O=C(Cn1c(=O)n(Cc2ccc(C(=O)NCc3ccc4c(c3)OCO4)cc2)c(=O)c2ccccc21)Nc1ccccc1F	12.6µM*	-1.9%
CCCCn1c(SCc2nc3ccccc3s2)nc2ccccc2c1=O	-3.4%	-4.7%
SMILES	Cruzain noTriton	Cruzain Triton
O=C(NCc1ccc(-c2nc3ccccc3s2)cc1)c1ccco1	25.1µM*	-3.4%
CCn1c(C)c(C(C)=O)c(N2CCN(c3ccccn3)CC2)nc1=S	-9.2%	4.5%
CCOC(=O)c1cc(S(=O)(=O)Nc2ccc(OC(F)(F)F)cc2)[nH]n1	1.9%	-11.1%
CC(=O)Nc1cc(NC(C)=O)cc(-c2nc3ccccc3[nH]2)c1	-3.0%	-2.5%
CCOc1ccc(OCc2ccc(C(=O)Nc3cccnc3)o2)cc1	-4.6%	0.0%
CCOC(=O)c1c(NC(=O)C2c3ccccc3Oc3ccccc32)sc2c1CCC(CC)C2 (configuration not stated)	14.2%	-0.7%
O=C(Nc1ccc(O)cc1)/C(=C\c1cccs1)NC(=O)c1ccccc1	-8.8%	-9.0%
COc1ccc(-n2nc3ccc(NS(C)(=O)=O)cc3n2)cc1Cl	-19.2%	-7.8%
COc1cc(OC)c(NC(=O)c2cn(C3CCCC3)c(=O)c3c2c2ccccc2n3C)cc1Cl	4.3%	-2.0%
Clc1ccc(NC2=NCCCCC2)cc1	24.5%	4.2%
O=C(Nc1ccc(-n2nncc2-c2ccccc2)cc1)c1cccc(F)c1	8.7%	10.6%
C=CCn1c(C)cc(C(=O)COC(=O)CNC(=O)c2ccccc2)c1C	20µM*	25.1µM*
O=C(Nc1nc2ccc(Cl)cc2s1)c1ccc(Br)o1	20µM*	0.4%
O=C(Nc1nc2ccccc2s1)c1cc(-c2ccco2)nc2ccccc12	-26.3%	-11.6%
C=CCNC(=O)/C(C#N)=C\c1cc(Cl)c(O)c(OCC)c1	-4.2%	-1.4%
NC(=O)c1c(NC(=O)c2cccs2)sc2c1CCCCCC2	15.0%	-7.1%
C=CCn1c(CCNC(=O)c2cccs2)nnc1SCC(=O)Nc1cccc(Cl)c1C	-2.8%	4.6%
COc1cccc2c1C(=O)O/C2=C/c1ccc2c(c1)OCO2	-6.5%	-18.8%
